Calls of active or inactive are those of the source. How the calls were made is not given here.
assay: Brca1-Bard1 BiLC signal decrease – luminescence, single concentration, counter-screen for Mdm2/MdmX interaction inhibitor project, confirmation (AID 504668); conditions: Brca1/Bard1 bimolecular luciferase complementation counterscreen, at 8 µM, active compounds read high

SMILES	inhibition
COc1ccc(C(=O)N/N=C/c2cc(Br)ccc2O)cc1OC	29.6% (active)
O=C(Cc1ccccc1)N/N=C/c1cc(Br)cc(Cl)c1O	29.2% (active)
CC(C)(C)N1C(=O)[C@H]2[C@@H](c3ccc(Br)cc3)N3C(=O)N(c4ccc(Br)cc4)C(=O)[C@@]3(Cc3ccccc3)[C@H]2C1=O	35.6% (active)
COc1ccccc1N(CC(=O)N/N=C/c1c(O)ccc2ccccc12)S(C)(=O)=O	26.2% (active)
CN1CCN(C(c2ccc(C(F)(F)F)cc2)c2cc(Cl)c3cccnc3c2O)CC1 (centres undefined)	24.6% (active)
COc1ccc(-n2c(C)c([N+](=O)[O-])c3ccc(O)c(CN4CCCCC4)c32)cc1	28.9% (active)
COc1ccccc1-c1cc(C(F)(F)F)nc(S(=O)(=O)CCCC(=O)NC(C)C)n1	31.4% (active)
CCOC(=O)N1C(=O)[C@@](c2ccc(Cl)cc2)(C(C)C)N1C(=O)OCC	33.2% (active)
CC(=O)Oc1c(-c2ccc(Br)o2)oc2ccccc2c1=O	29.9% (active)
Cc1ccc(NC(=O)c2ccccc2NS(=O)(=O)c2ccc(Cl)s2)cc1	28.9% (active)
C/C(=N/NC(=O)CN(c1ccccc1)S(=O)(=O)c1ccccc1)c1ccccc1O	26.8% (active)
CC(=O)N1CCN(c2ccc(NC(=O)c3ccc([N+](=O)[O-])o3)cc2Cl)CC1	26.6% (active)
C=CCn1c(CNc2ccc(C)cc2)nnc1SCC(=O)N/N=C/c1ccc(O)cc1O	35.6% (active)
O=C(Nc1ccc(-c2nc3ccccc3[nH]2)cc1)c1ccc2c(c1)OCO2	28.7% (active)
Cc1nc(SCc2nc3cc(Cl)c(F)cc3[nH]2)c2oc3ccccc3c2n1	31.6% (active)
COc1ccc(/C=C2/SC(=S)N(CCCC(=O)N3CCN(C)CC3)C2=O)cc1	31.7% (active)
Cc1ccc(C)c(NC(=S)NC(NC(=O)/C=C/c2ccccc2)C(Cl)(Cl)Cl)c1 (centres undefined)	31.4% (active)
COc1cccc(-c2sc3ccc(OC)cc3c2-c2ccc(OCCN3CCCC3)cc2)c1	27.8% (active)
CC(=O)Oc1c(C)cc(Cl)cc1C(=O)Nc1ccc([N+](=O)[O-])cc1Cl	27.7% (active)
COc1ccc(-n2nc(C(=O)c3cccs3)cc(-c3nc4ccccc4[nH]3)c2=N)cc1	30.8% (active)
Cc1cccc([C@@H]2[C@@H]3C(=O)N(Cc4ccccc4)C(=O)[C@@H]3[C@]3(C)C(=O)N(c4ccc(C(F)(F)F)cc4)C(=O)N23)c1	33.2% (active)
CC(C)(C)c1cc(NCCCn2ccnc2)n2ncc(-c3ccc(Cl)cc3)c2n1	34.9% (active)
CC[C@]1(c2ccccc2OC)ON(c2ccccc2C(F)(F)F)C1=O	34.6% (active)
CCN(CC)C(=O)C1CCCc2c1[nH]c1ccc(Cl)cc21 (centres undefined)	34.6% (active)
